Assay results taken from PubChem BioAssay (EPA / NIEHS).
Active and inactive are the calls of the source. The calls were made as follows: active = hit-call score of the fitted dose curve at least 0.9, where 1 is the maximum; inactive = score below 0.9.

System: not listed separately
Experiment: CCTE_Deisenroth_DEVTOX-GLR_Pluri_CellCount: Viability Assessment in CCTE's DevTox GLR-Pluri Assay Evaluation of Total Cell Counts, Deisenroth Lab (AID 2284430)
Experimental: CCTE_Deisenroth_DEVTOX-GLR_Pluri assay is a cell-based, multiplex-readout assay that uses RUES2-GLR, a human pluripotent cell line, with measurements taken at 48 hours after chemical dosing in a 384-well microplateCCTE_Deisenroth_DEVTOX-GLR_Pluri_CellCount is 1 of 4 assay components calculated from the CCTE_Deisenroth_DEVTOX-GLR_Pluri assay and it measures cell count. Using fluorescent nuclei staining, gain-of-signal activity can be used to understand changes in cell viability with fluorescent microscopy. It is designed to make measurements of nuclei counts as a surrogate for cell number, as detected with optical fluorescence microscopy by Perkin Elmer Harmony nuclei detection algorithm. To generalize the intended target to other relatable targets, this assay component is annotated to the cell cycle intended target family, where the subfamily is cytotoxicity.Data from the assay component CCTE_Deisenroth_DEVTOX-GLR_Pluri_CellCount was analyzed as 1 assay endpoint. The endpoint the percent change in the cell count relative to the 0.2% DMSO control in the CCTE_Deisenroth_DEVTOX-GLR_Pluri assay. Furthermore, this assay endpoint can be referred to as a primary readout, because this assay has produced multiple assay endpoints where this one serves as a measure of cytotoxicity.
All assay protocols are aligned to the DevTox GLR-Endo assay workflow. Cells are seeded into 384-well microplates for 24 hours prior to initiating differentiation in defined media for a total duration of 48 hours. A total of two chemical exposures are administered in 24-hour intervals during the 48-hour differentiation period. At the assay termination point, cells are fixed and stained with a fluorescent dye demarcating the nucleus. High-content imaging is used to acquire brightfield and fluorescent channel images across 5 fields per well. Cell identification and mean biomarker fluorescence intensities are calculated with image analysis software to determine the total cell counts for viability assessment and the biomarker expression frequency for each lineage-dependent assay. A typical experimental design tests a 10-point concentration series (1 nM - 200 uM) for 28 compounds in single technical replicate. Assay plate controls include non-differentiated pluripotent cells (baseline control), lineage-specific differentiated cells (differentiation control), and DMSO solvent exposed differentiated cells (solvent control). Experiments typically comprise a minimum of four experimental replicates (n=4).

SMILES	outcome	AC50
NC(=O)N1c2ccccc2C=Cc2ccccc21	inactive	
NNC(=O)c1ccncc1	inactive	
CCCC(CCC)C(=O)O	inactive	
Nc1ccn([C@@H]2O[C@H](CO)[C@@H](O)[C@@H]2O)c(=O)n1		0.234 µM (active)

System: TTR (gene 7276)
Experiment: CCTE_GLTED_hTTR_0.125uM: CCTE's human Transthyretin (hTTR) Inhibition Assay, with 0.125uM TTR, Great Lakes Toxicology and Ecology Division (GLTED) Lab (AID 2284431);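 also: hits lower the fluorescence signal relative to DMSO baseline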
Outline: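 Cell-free displacement of ANSA probe from 0.125uM TTR after 2 h incubation with chemical. Fluorescence read at 380 nm excitation/475 nm emission; loss of signal relative to DMSO indicates T4-site displacement.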

SMILES	AC50
O=S(=O)(O)c1ccc(N=Nc2c(O)ccc3cc(S(=O)(=O)O)ccc23)cc1	17.1 µM (active)
C=CCc1cc(S(=O)(=O)c2ccc(O)c(CC=C)c2)ccc1O	1.67 µM (active)
CCc1ccc(O)c(C(C)(C)C)c1	12.4 µM (active)
